{
  "source": "ChEMBL document CHEMBL1201862",
  "about": "“PubChem BioAssay data set” (2004)",
  "note": "The whole screen tested about 310,000 compounds, of which about 17,000 (5.5%) were called active. About 11% were inconclusive and are not listed. The calls are words filed in the database; no cut-off is given here. The entries come from a sample that favours actives as a whole.",
  "data": [
    {"target": "T1, Nuclear receptor ROR-gamma (Mus musculus) (UniProt P51450)", "T1 sequence (whole entry)": "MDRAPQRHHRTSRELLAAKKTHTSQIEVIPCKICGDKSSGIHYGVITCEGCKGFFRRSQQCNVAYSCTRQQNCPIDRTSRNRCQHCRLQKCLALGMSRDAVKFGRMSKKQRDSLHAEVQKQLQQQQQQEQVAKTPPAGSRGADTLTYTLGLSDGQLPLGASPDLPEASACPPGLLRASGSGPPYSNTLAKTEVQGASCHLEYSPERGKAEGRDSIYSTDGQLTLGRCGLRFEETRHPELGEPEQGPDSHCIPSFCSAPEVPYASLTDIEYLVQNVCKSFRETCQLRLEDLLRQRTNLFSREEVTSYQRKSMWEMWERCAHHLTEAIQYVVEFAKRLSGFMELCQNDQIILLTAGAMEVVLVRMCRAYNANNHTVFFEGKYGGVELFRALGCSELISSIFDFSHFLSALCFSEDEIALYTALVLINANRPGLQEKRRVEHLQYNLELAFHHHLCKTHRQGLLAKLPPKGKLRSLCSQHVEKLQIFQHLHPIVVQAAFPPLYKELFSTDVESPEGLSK", "assay": "qHTS for inhibitors of ROR gamma transcriptional activity.", "type": "functional", "values": [
      {"smiles": "COC[C@@H]([C@H](O)[C@H](O)C(=O)NCC[C@H](C)c1nc(/C=C/C[C@@H]2O[C@]3(C[C@@H](O)[C@@H]2C)O[C@H]([C@H](C[C@H](O)[C@H](C)[C@H](O)[C@H](C)/C=C(C)/C(C)=C/C=C/C(C)=C\\C#N)OC)[C@H](OP(=O)(O)O)C3(C)C)co1)N(C)C", "Potency": "0.0014 µM (active)"},
      {"smiles": "Cl[Te]1(Cl)OCCO1", "Potency": "15.8 µM (active)"}
    ]}
  ]
}
